Assay outcomes (PubChem)
A selection: hits, their analogues and other compounds. The true share with any hit is near 1.1%.
AGP1-GFP MLPCN = yeast TOR pathway AGP1-GFP modulation; GFP response vs DMSO, % at 10 µM; S. cerevisiae AGP1-GFP multiplex flow cytometry, 3 h; GFP as percent of DMSO wells; AID 2066; 320,000 compounds, 0.02% hits;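 active = GFP response relative to DMSO above a set limit, near screen average plus 3 SD, cut at about 150% in these data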;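 note: median GFP channel fluorescence of the gated AGP1 strain per well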
VLA-4 inh = inhibition in a human VLA-4 binding assay. P13612. VLA-4 expressing cells, ligand binding flow cytometry. inhibition, % (about 7 µM as worked out from the volumes in the protocol). 330,000 compounds, 0.2% hits; in the data active = inhibition above about 50%
LAP4 TOR yeast = yeast TOR pathway LAP4-GFP modulation; S. cerevisiae LAP4-GFP multiplex, flow cytometry GFP, 3 h; median GFP as percent of DMSO wells; GFP response vs DMSO, % at 10 µM; 320,000 compounds, 0.34% hits; AID 2023;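 active = GFP response vs DMSO above a set limit, about the screen mean plus 3 SD, cut at about 150% in these data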
RPL19A-GFP yeast = alters RPL19A-GFP fluorescence in TOR pathway yeast screen | S. cerevisiae RPL19A-GFP strain, flow cytometry, 3 h; stronger effect = lower value | 330,000 compounds, 0.3% hits | percent response vs DMSO, % at 10 µM | AID 2025;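 active = percent response vs DMSO below 50%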;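 note: median channel GFP fluorescence of the barcoded RPL19A-GFP strain; ratio of sample median GFP to plate DMSO average so 100% = DMSO; lower means less RPL19A-GFP as with rapamycin TOR inhibition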
MEP2-GFP yeast = yeast TOR pathway MEP2-GFP modulation. S. cerevisiae MEP2-GFP strain, flow cytometry GFP, 3 h; 100% = DMSO control level. GFP response vs DMSO, % at 10 µM. 330,000 compounds, 0.51% hits. AID 2016;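 active = GFP response versus DMSO above a set limit, roughly screen mean plus 3 SD, cut at about 180% in these data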;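 note: median GFP fluorescence of the barcode-gated MEP2-GFP cells per well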
CIT2-GFP yeast = alters CIT2-GFP fluorescence in TOR pathway yeast screen; S. cerevisiae CIT2-GFP strain, flow cytometry, 3 h; 100 means same as DMSO wells; GFP response vs DMSO, % at 10 µM; 320,000 compounds, 0.065% hits;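 active = GFP response relative to DMSO above a set limit, near the screen mean plus 3 SD, cut at about 150% in these data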;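 note: ratio of well median GFP fluorescence to mean of DMSO wells on the plate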
VLA-4 allo CP = human VLA-4 allosteric modulation in cherry picked compounds; shares compounds with VLA-4 inh; U937 cells, HUTS-21 LIBS mAb binding, flow cytometry; LDV ligand present at threefold Kd; inhibition, % at 6.7 µM; 1,300 compounds, 2% hits; in the data active = inhibition above about 40%;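 note: 0% = ligand without compound and 100% = no ligand background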
* = called active by the depositor; ? = inconclusive; . = not tested or not shown.

SMILES	AGP1-GFP MLPCN	VLA-4 inh	LAP4 TOR yeast	RPL19A-GFP yeast	MEP2-GFP yeast	CIT2-GFP yeast	VLA-4 allo CP
Cc1cccc(C2N=C(N)Nc3nc4ccccc4n32)c1 (centres undefined)	101	20	104	94	94	97	.
CC[C@@]1(C(=O)OC)N[C@H](CN(C)C(=O)c2ccc(C)cc2)[C@@H]2C(=O)N(C)C(=O)[C@@H]21	102	33	106	106	101	93	.
CCn1c(SCC(=O)Nc2nc(C)cs2)nnc1C(NC(=O)c1ccccc1Cl)C(C)C (centres undefined)	.	0	94	85	90	88	-7
CCc1cccc2c1NC(=O)C21OCCO1	105	38	98	97	102	98	.
COC(=O)c1ccsc1NC(=O)CN1C(=O)CCC1=O	106	52*	102	100	109	96	0
CNC(=O)CSc1nnc(NC(=O)C2CC(=O)N(c3ccccc3OC)C2)s1 (centres undefined)	104	3	91	94	92	94	.
COCc1nnc(NS(=O)(=O)c2c(C)cc(C)cc2C)s1	98	3	96	96	95	92	.
COCCn1c(C)cc(/C=C(\C#N)C(=O)OC(C)C(=O)Nc2ccc(NC(C)=O)cc2)c1C (centres undefined)	106	6	99	103	104	103	.
CCn1c(O)c(N=NC(=O)CNc2ccc(C)cc2)c2ccccc21	102	-6	97	103	95	97	.
Cc1cc(C)cc(N(CC(=O)Nc2cccc(C)c2C)S(=O)(=O)c2c(C)[nH]c(=O)[nH]c2=O)c1	98	10	93	99	99	100	.
COc1cccc(C2CC(=O)Nc3cc4c(cc32)OCCO4)c1OC(C)C (centres undefined)	101	-10	91	95	102	99	-6
Cc1ccc(S(=O)(=O)CCC(=O)OCc2ccc(S(=O)(=O)C(C)C)cc2)cc1	93	51*	94	97	109	101	3
O=C(CSc1nc2ccc(Nc3nc(N4CCOCC4)nc(N4CCOCC4)n3)cc2s1)Nc1ccccc1F	98	-1	73	114	101	94	.
CSc1ccc(CN(C)C(=O)C23CC4CC(CC(Cl)(C4)C2)C3)cc1	101	64*	94	109	102	101	-7
O=C(CSc1nnc(-c2ccc(Cl)cc2)n1Cc1ccco1)NCc1ccc2c(c1)OCO2	.	89*	102	101	101	99	0
O=C(CNCC1CCCCC1)Nc1ccc(OC(F)(F)F)cc1	104	-24	105	98	96	94	.
COc1ccccc1NS(=O)(=O)c1cc(NC(=O)CNC(=O)c2ccccc2)ccc1C	91	53*	85	98	94	93	0
COCCn1nnnc1C(c1ccc(OC)cc1OC)N1CCN(c2ccccc2F)CC1 (centres undefined)	94	99*	102	96	102	110	0
Cc1nnc(NC(=O)CSc2nnc(CC(=O)Nc3ccccc3F)n2C)s1	99	-1	98	103	102	96	.
CCNC(=O)N(CC)C[C@H]1N[C@@](Cc2ccccc2)(C(=O)OC)[C@H]2C(=O)N(C)C(=O)[C@@H]12	86	-9	93	88	86	91	.
O=c1[nH]c(CSc2ccccn2)nc2ccccc12	94	4	99	98	104	101	.
CC12CC3CC(C)(C1)CC(C(=O)NCc1ccncc1)(C3)C2	96	13	90	102	108	102	.
COc1ccc(NC(=O)Cn2c(=O)oc3cc(Cl)ccc32)c(OC)c1	94	5	93	104	105	100	0
CCN(C(=O)COc1ccc(N(C)S(=O)(=O)c2ccc(NC(C)=O)cc2)cc1)C1CCCCC1	95	7	97	96	123	111	.
CCOC(=O)c1c(C)nc2sc3c(=O)n(-c4ccc(C)cc4)cnc3c2c1-c1ccc(OC)cc1	97	94*	97	96	96	102	11
SMILES	AGP1-GFP MLPCN	VLA-4 inh	LAP4 TOR yeast	RPL19A-GFP yeast	MEP2-GFP yeast	CIT2-GFP yeast	VLA-4 allo CP
O=C(O)c1cc(O)ccc1NC(=O)C(c1ccccc1)c1ccccc1	104	22	106	110	138	108	0
O=C(Cn1c(=O)oc2ccccc21)Nc1ccc(Cl)cc1Cl	100	-9	81	103	110	109	-9
O=C(COC(=O)COc1ccc(Br)cc1)NC1CCCC1	99	6	92	100	101	114	.
Cc1ccc(-n2c(C)cc(C(=O)CN3CCOCC3)c2C)cc1	108	14	102	106	101	101	.
O=C(Nc1nc(-c2ccccc2)cs1)C1COc2ccccc2O1 (centres undefined)	92	10	91	90	95	91	.
CCN1CCN(c2nc(Nc3cccc(OC)c3)nc(N)c2[N+](=O)[O-])CC1	103	44	86	107	109	104	-28
O=c1c2[nH]c3ccc(F)cc3c2ncn1C1CCCCC1	103	96*	102	102	99	95	6
COc1ccc2c(c1)[nH]c1c(=O)n(CC3CCCO3)cnc12 (centres undefined)	115	-13	102	105	119	113	.
CCN1CCN(c2nc(Nc3ccc(C)c(C)c3)nc(N)c2[N+](=O)[O-])CC1	99	0	92	102	102	101	.
CCC(C)(C)C1CCC(NC(=O)c2ccc(S(=O)(=O)N3CCOCC3)cc2)CC1 (centres undefined)	?	26	?	?	?	?	.
COc1ccc(C(=O)OCC(=O)Nc2cc(C)c(C)cc2[N+](=O)[O-])cc1	111	54*	108	103	112	105	0
C[C@@H]1CN([C@H](C)CO)C(=O)Cc2cc(NC(=O)Nc3ccccc3)ccc2O[C@@H]1CN(C)Cc1ccc2c(c1)OCO2	93	0	94	93	97	89	.
CCOc1cc(C(=O)N/N=C/C(Br)=C/c2ccccc2)cc(OCC)c1OCC	102	51*	98	102	105	99	18
Cc1ccc(NC(=O)CN(c2ccc(C)cc2)S(=O)(=O)c2cccc3nonc23)cc1	99	27	95	98	89	98	0
O=C(NC1CCCC1)c1n[nH]c2ccccc12	96	1	97	95	92	95	.
O=C(CNC(=O)c1sc2ccccc2c1Cl)NCc1cccc(C(F)(F)F)c1	110	53*	104	98	101	105	0
C/C(=N\NC(=O)CSCc1cccc(Br)c1)c1ccc([N+](=O)[O-])cc1	104	51*	102	101	101	98	7
Cc1cc(C)cc(N(CC(=O)Nc2ccc(Br)cc2)S(=O)(=O)c2c(C)[nH]c(=O)[nH]c2=O)c1	98	2	94	100	100	95	12
